Compounds with a hit are over-represented: about 9.5% of the library has one in this group of screens.
ALDH1A1 inh: qHTS Assay for Inhibitors of Aldehyde Dehydrogenase 1 (ALDH1A1). Aldehyde dehydrogenase 1A1 (Homo sapiens), P00352. Purified ALDH1A1, NADH fluorescence, propionaldehyde substrate. Potency, µM (series often up to 75.3 µM), inactives show top-dose activity, negative = inhibition, actives largely listed as inhibitors. hit rate 7.3% among 220,000. AID 1030, 2008; active means well fitted inhibition curve with a large enough effect, not every such curve was filed as active; inconclusive means small, poorly fitted or top-dose-only effect, or another doubt; inactive means no such curve, though single readings can be large or run the other way;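 further: plate controls were no enzyme wells and a reference inhibitor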
NPSR antag: qHTS Assay for Antagonists of the Neuropeptide S Receptor: cAMP Signal Transduction; Q6W5P4; CHO-NPSR cells, cAMP TR-FRET, antagonist mode; Potency, µM (top dose mostly 38.3 µM), for the others: at the highest dose activity change, negative = inhibition, hits mostly inhibitors; hit rate 1% among 220,000; AID 1461, 2008; further: nearly all actives have a fitted effect of over 50% in size
Target sequence (Q6W5P4 whole entry, looked up): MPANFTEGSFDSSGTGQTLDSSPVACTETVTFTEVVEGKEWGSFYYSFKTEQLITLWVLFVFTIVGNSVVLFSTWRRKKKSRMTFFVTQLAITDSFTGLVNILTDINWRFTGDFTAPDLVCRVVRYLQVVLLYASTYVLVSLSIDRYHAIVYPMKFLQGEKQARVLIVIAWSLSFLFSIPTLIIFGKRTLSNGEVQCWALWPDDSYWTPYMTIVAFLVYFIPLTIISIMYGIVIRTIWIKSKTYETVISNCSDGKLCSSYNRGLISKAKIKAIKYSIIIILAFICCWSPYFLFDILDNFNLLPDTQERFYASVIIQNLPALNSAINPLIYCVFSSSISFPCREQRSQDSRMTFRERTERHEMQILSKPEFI
HPGD inh: qHTS Assay for Inhibitors of HPGD (15-Hydroxyprostaglandin Dehydrogenase) | purified HPGD, NADH fluorescence kinetic, PGE2 substrate | Potency, µM, inactives show at the highest dose activity change, negative = inhibition, most hits filed as inhibitors | 15-hydroxyprostaglandin dehydrogenase [NAD(+)] (Homo sapiens), P15428 | hit rate 4.3% among 150,000; active means well fitted inhibition curve with a large enough effect, not every such curve was filed as active; inconclusive means small, poorly fitted or top-dose-only effect, or another doubt; inactive means no such curve, though single readings can be large or run the other way
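NADH formation kinetics: reaction with 30 uM PGE2 and 1 mM NAD+ (final), 20 nM enzyme, Tris-HCl pH 8 with Tween 20, after 15 min compound preincubation at room temperature. Fluorescence change, last versus first of five reads.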
Tau fluor cs: Counterscreen qHTS for Inhibitors of Tau Fibril Formation, Fluorescence Polarization | tau K18 P301L Alexa594 fluorescence, heparin fibrillization | Potency, µM (doses to about 57.7 µM), without a hit: at the top dose activity change, negative = decrease | hit rate 0.93% among 280,000 | AID 1463, 2008; further: nearly all actives have a fitted effect of over 55% in size
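Human K18 P301L tau (15 uM unlabeled plus 0.24 uM Alexa 594-labeled, final) in 100 mM sodium acetate pH 7 was mixed with compound and 20 uM heparin and incubated 6 hr at 37 C.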
Tau FP inhib: qHTS for Inhibitors of Tau Fibril Formation, Fluorescence Polarization; Microtubule-associated protein tau (Homo sapiens), P10636; K18 P301L tau heparin fibrillization, Alexa594 FP, 6 h; Potency, µM (doses to about 57.7 µM), without a hit: at the top dose activity, negative = inhibition, usual class: inhibitors; hit rate 0.39% among 280,000; AID 1468, 2008; further: nearly all actives have a fitted effect of over 55% in size
Target sequence (P10636 561-689 P618L limits assumed): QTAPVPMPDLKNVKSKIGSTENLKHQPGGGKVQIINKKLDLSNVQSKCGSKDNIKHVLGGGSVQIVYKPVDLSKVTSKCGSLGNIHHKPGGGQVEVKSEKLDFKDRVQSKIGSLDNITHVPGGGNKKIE
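Human K18 P301L fragment (15 uM unlabeled plus 0.24 uM Alexa 594-labeled) in 100 mM sodium acetate pH 7 with compound, aggregation induced by 20 uM heparin for 6 hr at 37 C. ThT (30 uM) added for 1 hr, then Alexa 594 FP read.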
Tau fibril ThT: qHTS for Inhibitors of Tau Fibril Formation, Thioflavin T Binding | recombinant tau K18 P301L, heparin-induced fibrillization, ThT fluorescence | Potency, µM (titrated, usually from 57.4 µM), for the others: at the top dose activity, negative = inhibition, usual class: inhibitors | hit rate 2.1% among 270,000 | AID 1460, 2008; further: nearly all actives have a fitted effect of over 55% in size
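ThT emission at 510 nm, taken 1 hr after adding 30 uM dye, quantifies aggregates formed when 20 uM heparin acts on human tau K18 P301L for 6 hr at 37 C.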
An asterisk follows results filed as active; ? = inconclusive; / = not tested or not shown; [ ] = dose if it differs, or a comment. Unless noted, the call rests on the fitted dose curve; in most records, active means well fitted curve in the direction sought with a large enough effect; inconclusive means small, poorly fitted or top-dose-only effect, or another doubt; inactive means no such curve, though single readings can be large; an effect the other way counts as inactive or inconclusive. Unless noted, on the % scale 0 is the no-effect control and ±100 the full control effect; potency means the concentration at half of the fitted maximal effect.

SMILES	ALDH1A1 inh	NPSR antag	HPGD inh	Tau fluor cs	Tau FP inhib	Tau fibril ThT
N#Cc1c(-c2ccccc2)cc(-c2ccccc2)nc1SCC(=O)Nc1ccc(Cl)cc1	/	/	/	-2%	?	15%
COC(=O)c1ccc(/C=C(\C#N)c2nc3ccccc3s2)cc1	?	-3%[46.1 µM]	-11%	?	-4%	7.9µM*
NS(=O)(=O)c1ccc(NC(=S)NC2CCCC2)cc1	?	6%	14µM*	-4%	2%	-18%
CCOC(=O)C1=C(C)Nc2nnnn2C1c1ccccc1Cl (stereo not given)	0.71µM*	-12%[46.1 µM]	-11%	-12%	-7%	3%
COc1ccccc1OCCCN1C(=O)C(=O)c2cccc(C)c21	0%	1%	/	20%	7%	14%
O=C1C2C3C=CC(CNS(=O)(=O)c4ccccc4[N+](=O)[O-])(O3)C2C(=O)N1c1ccccc1 (stereo not given)	0.89µM*	7%	/	-6%	4%	?
O=C1c2cccc3cccc(c23)C(=O)N1Nc1ccccc1	25µM*	8%	/	-21%	-9%	-17%
CCc1ccc(OCCNC(=O)c2cccs2)cc1	12%	-13%[46.1 µM]	-21%	-10%	-4%	-5%
O=c1[nH]c(-c2ccccc2F)nc2c1sc(=S)n2Cc1ccccc1	13%	-4%[46.1 µM]	10µM*	-19%	0%	1%
CC(=O)Nc1nc(-c2cccs2)cs1	-4%	-1%[46.1 µM]	-21%	-4%	3%	-11%
CC1CCC(NC(=O)N(CCCl)N=O)CC1 (stereo not given)	13µM*	/	-9%	-2%	7%	1%
CCN(CC)c1ccc(/C=N/N2CCOCC2)cc1	22µM*	-21%[46.1 µM]	-18%	-13%	4%	?
CN(Cc1ccccc1)S(=O)(=O)c1ccc2c(c1)NC(=O)CC(=O)N2	?	14%	-13%	-3%	-4%	2%
C/C(=N\NC(=O)CCc1c(C)n[nH]c1C)c1ccc([N+](=O)[O-])cc1	/	2%	/	-7%	0%	-18%
COc1ccc(OC)c(NC(=O)[C@H](CSCc2ccccc2)N2Cc3ccccc3C2=O)c1	/	/	/	?	8%	-11%
COc1cc(SSc2cc(OC)cc([N+](=O)[O-])c2N)c(N)c([N+](=O)[O-])c1	/	3.2µM*	/	?	?	/
N#C/C(=C/c1ccc(N2CCOCC2)o1)C(=O)NC1CCCCC1	6.3µM*	42%	/	-26%	3%	?
CCN1C(=O)/C(=C/c2ccc(C)o2)N(C)C1=S	1.6µM*	18%	?	-20%	?	22µM*
O=C(O)Cn1cc(C(=S)N2CCOCC2)c2ccccc21	19µM*	7%[46.1 µM]	18µM*	1%	7%	-2%
O=C(Cn1ncc2c3ccccc3n(Cc3cccc(Cl)c3)c2c1=O)NCCCN1CCCCC1	/	/	/	-13%	-1%	-17%
CC1CC2C3CCC4=CC(=O)C=C[C@@]4(C)[C@]3(F)C(O)C[C@]2(C)[C@]1(O)C(=O)COP(=O)(O)O (stereo not given in full)	2%	/	-18%	-27%	-12%	?
O=C(c1ccc(C(=O)N2CCOCC2)nc1)N1CCOCC1	-1%	-4%[46.1 µM]	-8%	4%	1%	-2%
Cc1ccc(-c2csc3n[nH]c(=S)n23)cc1	?	-24%[46.1 µM]	28µM*	-13%	-2%	?
CCOc1cc(N2CCOCC2)c(OCC)cc1NC(C)C(=O)N1CCC(C)CC1 (stereo not given)	11µM*	-2%[46.1 µM]	/	-28%	?	?
Cc1nnc(SCC(=O)Nc2ccc(S(=O)(=O)N3CCCCC3)cc2)s1	7%	-17%[46.1 µM]	-5%	-20%	-13%	-7%
SMILES	ALDH1A1 inh	NPSR antag	HPGD inh	Tau fluor cs	Tau FP inhib	Tau fibril ThT
Cc1cc2c(c(=O)n1Cc1ccco1)C(c1cccnc1)C(C#N)=C(N)O2 (stereo not given)	7.5µM*	-15%[46.1 µM]	-19%	11%	8%	21%
Cc1ccc(CN2CCCn3nc(C(=O)NCCC(C)C)cc3C2=O)cc1	/	/	/	-2%	5%	-4%
CC1=C(/C=C/C(C)=C\C=C\C(C)=C\C(=O)O)C(C)(C)CCC1	4%	/	-11%	1%	?	?
COc1cccc(CNC(=O)CCC2CCCN(C(=O)c3cccc4c(C)c(C)[nH]c34)C2)c1 (stereo not given)	28µM*	20%	/	-5%	2%	?
CCN(c1ccccc1)S(=O)(=O)c1ccc(Cl)c(NC(=O)COC(=O)c2cc(O)c3ccccc3c2O)c1	/	-38%	/	8.9µM*[quencher]	?	11µM*
CCOC(=O)c1ccc(OCC2c3cc(OC)c(OC)cc3CCN2C(=O)Cc2ccc(OC)c(OC)c2)cc1 (stereo not given)	/	/	/	-12%	5%	-15%
Cc1c(Cl)cccc1NC(=O)CCS(=O)(=O)c1ccc2c(c1)CC(C)N2C(=O)C1CC1 (stereo not given)	/	/	/	-1%	3%	3%
CCc1cc2c(=O)n(Cc3ccco3)c(SCC(=O)N(C)C3CCS(=O)(=O)C3)nc2s1 (stereo not given)	10µM*	-21%	/	-5%	9%	-6%
O=C(Nc1ccc(S(=O)(=O)NCc2ccccc2)cc1)Nc1ccc2c(c1)OCO2	0%	-5%[46.1 µM]	-5%	4µM*[quencher]	?	?
O=C(O)CCCCn1ccc(=O)[nH]c1=O	7%[13.5 µM]	/	-6%	/	/	/
Cc1cccc(-c2nc(=S)c3c(n2Cc2ccco2)CCCC3)c1	?	?	-15%	3%	0%	1%
Cc1cc(Nc2cc(Cl)ccc2C)n2nc(Cc3ccccc3)nc2n1	/	/	/	-1%	6%	-10%
CC(C)(C)OC(=O)N1CCC(c2c(C(=O)N3CCCCC3)cnn2-c2ccc(F)cc2)CC1	/	/	/	4%	0%	0%
CC1=NN(c2ccc(C(F)(F)F)cn2)C(=O)C1	22µM*	0%	-9%	-14%	0%	?
O=S(=O)(NC(=S)NC1CCCCC1)c1ccc(Br)cc1	25µM*	0%	/	-6%	1%	-11%
Cc1ccccc1NC(=O)c1c(NC(=O)C(C)Oc2cccc(Cl)c2)sc2c1CCCC2 (stereo not given)	/	/	/	-8%	?	?
CCCCOc1ccc(S(=O)(=O)Nc2ccc(-c3ccc(N4CCC(C)CC4)nn3)cc2)cc1	/	/	/	?	-10%	?
COc1ccc(C(=O)Nc2ccc3c4c(cccc24)CC3)cc1	-6%	-11%[46.1 µM]	-20%	-14%	3%	?
Cc1cc(C)nc(NC(=O)c2ccc(Cl)c([N+](=O)[O-])c2)n1	/	8%[7.67 µM]	/	-13%	2%	-17%

Screens from PubChem.
